Results as given in PubChem BioAssay AID463173 (ICCB-Longwood Screening Facility, Harvard Medical School, 2010).
About 4,300 (8.3%) of roughly 52,000 compounds were called active. The sample holds actives, similar compounds and a random draw of the others, so the mix is not that of the screen. Values without a mark were called inactive. Cut-off read from the data, not from the text of the source: active = survival mostly below about 52% (no sharp cut-off); inactive = mostly above about 56%.

These molecules were tested on DeltatarO mutant (assay: growth inhibition of S. aureus wild type versus tarO mutant, primary screen, teichoic acid synthesis inhibitors, RN4220, OD600 (AID 463173)). Details: OD600, 18 h, hits give low values, concentration not given here.

SMILES | survival
Cc1ccccc1-n1c(/C=C/c2ccccc2F)nc2ccccc2c1=O | 5% (active)
Cc1ccccc1-n1nc(C)c2c1NC(=O)CSC2c1ccc(Cl)cc1 (configuration not stated) | 21% (active)
COc1ccccc1CNCCc1ccccc1 | 95%
CCOC(=O)C1=C(C)OC(N)=C(C#N)C12C(=O)N1c3c(cccc32)C(C)CC1(C)C (configuration not stated) | 51%
CCCC12CN3CC(C)(CN(C1)C3c1c(C)[nH]c(=O)[nH]c1=O)C2=O (configuration not stated) | 81%
COc1cc2[nH]c(=O)n(-c3ccc(C)cc3)c(=O)c2cc1OC | 94%
Cc1ccc(OCC(=O)N2CCN(CCc3ccncc3)CC2)cc1C | 53%
O=C(COc1ccccc1Cl)N1CCN(CCc2ccccn2)CC1 | 110%
O=c1c2ccccc2[nH]c(=S)n1-c1ccccc1 | 90%
Cc1ccc(-c2nn3c(=O)cc(CN4CCN(C(=O)COc5ccc(C)c(C)c5)CC4)nc3s2)cc1 | 81%
OC1(c2ccc(F)cc2)CC2CCC(C1)N2Cc1nnnn1C1CCCCC1 (configuration not stated) | 97%
O=C(COc1ccccc1)N1CCN(CC(O)COc2ccccc2)CC1 (configuration not stated) | 68%
COc1ccc(OC)c(NC(=O)Cn2cc(C(=O)c3ccccc3)c3ccccc32)c1 | 59%
O=c1c2ccccc2nc(/C=C\c2cccc(Br)c2)n1-c1ccc(O)cc1 | 100%
Nc1c(C(=O)Nc2ccc(F)c(Cl)c2)sc2nc3c(cc12)N1CCC3CC1 | 65%
Cc1cccnc1-n1c(C)nc2ccccc2c1=O | 76%
CC(=O)OC1(c2ccccc2)CCN(C)C2CCCCC21 (configuration not stated) | 91%
O=C(Nc1ccc2c(c1)OCCO2)c1cccn(Cc2cccc(F)c2)c1=O | 84%
CCc1ccc(-n2nc(C)c3c2NC(=O)CSC3c2ccccc2C)cc1 (configuration not stated) | 57%
COc1cc(/C=C/c2nc3ccccc3c(=O)n2-c2ccc(Br)c(C)c2)ccc1O | 71%
CN1CCc2nc3sc4c(=O)[nH]c(=O)[nH]c4c3cc2C1 | 79%

SMILES | survival
N#Cc1cc2c(nc1SCC(=O)Nc1cccc(F)c1)C1CCN2CC1 | -4% (active)
CSc1ccc(/C=C/c2nc3ccccc3c(=O)n2-c2cccc(Cl)c2C)cc1 | 80%
CCc1ccc(NC(=O)c2cccn(Cc3cccc([N+](=O)[O-])c3)c2=O)cc1 | 89%
O=c1c2ccccc2nc(/C=C\c2ccc(F)cc2)n1-c1ccccc1F | 94%
Cc1nc2ccccc2c(=O)n1-c1cccc(O)c1 | 96%
COc1cccc(-n2c(/C=C/c3ccccc3O)nc3ccccc3c2=O)c1 | 4% (active)
O=C1/C(=C\c2cc3c(cc2Cl)OCO3)N2CCC1CC2 | 87%
O=C(COc1cccc(Cl)c1)N1CCN(CCc2ccncc2)CC1 | 47% (active)
Cc1cc(C=C(C#N)C#N)c(C)n1C1CCCC1 | 64%
O=C(Cn1cc(C(=O)c2ccccc2)c2ccccc21)Nc1ccc(Br)cc1 | 48%
CNC(=O)Oc1c(Cl)cc(Cl)cc1Cl | 96%
Cc1cccc(-n2c(/C=C/c3c(C)[nH]c4ccccc34)nc3ccccc3c2=O)c1 | 120%
COc1ccc(-c2nc(CN3C(=O)CN=C(c4ccccc4)c4ccccc43)c(C)o2)cc1 | 84%
Cc1cccc(OC(C)C(=O)NCC2(N(C)C)CCCCC2)c1C (configuration not stated) | 92%
CC(C)NCc1ccc2c(c1)OCO2 | 76%
Cc1ccc(NC(=O)N(Cc2ccc3c(c2)OCO3)C2CCN(Cc3ccccc3)CC2)cc1Cl | 128%
COc1ccc(CN2CCN(C(=O)COc3ccccc3)CC2)c(OC)c1 | 184%
CCOc1ccc(CN(CCc2ccc3c(c2)OCO3)Cc2cc(OC)ccc2O)cc1 | 62%
Cc1c(/C(CC(C)C)=N/O)c2ccccc2n1C | 79%
Cc1ccc(-n2c(/C=C/c3ccccc3)nc3ccccc3c2=O)cc1C | 78%
Cc1cc(OCC(=O)N2CCN(CCc3ccncc3)CC2)cc(C)c1Cl | 57% (active)

SMILES | survival
Cc1ccc(Cn2cccc(C(=O)Nc3ccc4c(c3)OCCO4)c2=O)cc1 | 83%
COc1ccc(/C=C/c2nc3ccccc3c(=O)n2-c2ccc(C)cc2)cc1O | 85%
COc1ccc(N=C2SCCCN2C)cc1 | 99%
Cc1ccc(-n2c(/C=C/c3cccc4ccccc34)nc3ccccc3c2=O)cc1 | 77%
COc1ccc(NC(=O)CN2C(=O)C(C)N=C(c3ccccc3)c3ccccc32)cc1OC (configuration not stated) | 116%
N#Cc1cc2c(nc1SCC(=O)Nc1ccc(Cl)c(C(F)(F)F)c1)C1CCN2CC1 | -1% (active)
CCN(CC)C(=O)c1ccc(NC(=O)CCn2nc(-c3ccc(C)cc3)c3ccccc3c2=O)cc1 | 61%
O=C1NC(=S)NC(=O)C1C1CCCCC1 | 74%
COc1ccc(-n2c(/C=C\c3ccccc3F)nc3ccccc3c2=O)c(OC)c1 | 89%
CN1C(=O)C(Cc2nc3ccccc3c(=O)n2-c2ccccc2)c2ccccc21 (configuration not stated) | 85%
Nc1c(C(=O)Nc2ccc(OC(F)(F)F)cc2)sc2nc3c(cc12)N1CCC3CC1 | 99%
Cc1ccccc1-n1c(/C=C/c2ccc(N(C)C)cc2)nc2ccccc2c1=O | 8% (active)
CC(=O)NC1CC2CCC(C1)N2 (configuration not stated) | 98%
N#CC(C#N)=Cc1ccc(Sc2ccccc2)o1 | 72%
Cc1cccc(NC(=O)Cn2cc(C(=O)c3ccccc3)c3ccccc32)c1 | 130%
Cc1cccc(-n2c(CC3C(=O)Nc4ccc(C)cc43)nc3ccccc3c2=O)c1 (configuration not stated) | 34% (active)
O=C(Nc1ccc(Br)cc1C(=O)c1ccccc1Cl)c1ccccc1F | 52%
O=C(Nc1ccc(F)c([N+](=O)[O-])c1)c1cccn(Cc2ccccc2)c1=O | 115%
O=c1c2ccccc2nc(/C=C/c2ccccc2F)n1-c1cccc(O)c1 | 2% (active)
N#CSCC(=O)N1c2ccccc2CCc2ccccc21 | 3% (active)
